Screening data deposited in PubChem by National Center for Advancing Translational Sciences (NCATS).
Only some compounds are listed: those with a hit (about 6.2% of all), similar ones and a draw of the others.
Luc counter: blocks Kinase-Glo luciferase, a counter-screen artifact; Potency, µM (highest dose often 38.3 µM), inactives show at the top dose activity change, negative = inhibition, usual class: inhibitors; 200,000 compounds, 0.28% hits; Q27757; Kinase-Glo luciferase, ATP luminescence, 8 min; further: nearly all actives have a fitted effect of over 60% in size
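Luminescence was the read-out, taken after 8-minute incubation at ambient temperature. Luciferase turned over luciferin with 10 uM ATP in imidazole pH 7.2 buffer containing KCl, MgCl2, Tween 20 and BSA.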
RORg inh: inhibitors of mouse ROR gamma transcriptional activity; Drosophila S2 Gal4-RORgamma UAS-luciferase reporter, 20 h; Potency, µM (doses to about 53.6 µM), for the others: at the top dose activity change, negative = inhibition, hits mostly inhibitors; AID 2551; 310,000 compounds, 5.4% hits; P51450; further: nearly all actives have a fitted effect of over 60% in size
Target sequence (P51450 whole entry, looked up, the tested form may be a part): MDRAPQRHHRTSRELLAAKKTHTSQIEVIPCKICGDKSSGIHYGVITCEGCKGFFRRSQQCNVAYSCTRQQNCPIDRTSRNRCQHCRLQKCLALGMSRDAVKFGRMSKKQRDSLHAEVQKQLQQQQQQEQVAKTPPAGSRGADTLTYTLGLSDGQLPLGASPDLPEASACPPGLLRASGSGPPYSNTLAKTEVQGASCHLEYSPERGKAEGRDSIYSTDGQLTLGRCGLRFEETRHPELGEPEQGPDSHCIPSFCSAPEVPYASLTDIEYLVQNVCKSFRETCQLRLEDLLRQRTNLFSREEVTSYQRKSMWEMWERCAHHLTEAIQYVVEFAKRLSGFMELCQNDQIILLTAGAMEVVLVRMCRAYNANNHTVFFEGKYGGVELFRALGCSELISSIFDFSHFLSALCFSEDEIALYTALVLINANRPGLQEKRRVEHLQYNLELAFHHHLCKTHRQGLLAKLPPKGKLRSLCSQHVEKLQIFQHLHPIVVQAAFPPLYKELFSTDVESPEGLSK
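A Gal4/UAS one-hybrid system in insect cells: metallothionein-promoter Gal4–ROR gamma fusion plus Photinus luciferase reporter. Copper sulfate 700 uM final, 20 hr ambient incubation, luminescent detection after 10 min with reagent.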
Gal4-VP16 FLuc: inhibits Gal4-VP16 luciferase reporter, ROR gamma counter-screen. Potency, µM (top dose mostly 53.6 µM), for the others: at the highest dose activity, negative = inhibition, hits mostly inhibitors. AID 2546. 310,000 compounds, 3.5% hits. Drosophila S2 Gal4-VP16 UAS-luciferase, luminescence, 20 h;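 further: Gal4-VP16 expression switched on by copper sulfate through the metallothionein promoter; nearly all actives have a fitted effect of over 50% in size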
Active calls of the source: *; ? = inconclusive; / = no result given; ! = not active in a repeat; [ ] = another dose, or the depositor's remark. The call rests on the fitted dose curve; in most records, active means well fitted curve in the direction sought with a large enough effect; inconclusive means small, poorly fitted or top-dose-only effect, or another doubt; inactive means no such curve, though single readings can be large; an effect the other way counts as inactive or inconclusive. On the % scale 0 is the no-effect control and ±100 the full control effect; potency means the concentration at half of the fitted maximal effect.

SMILES | Luc counter | RORg inh | Gal4-VP16 FLuc
COc1ccc(CC(=O)Oc2cc(C)[nH]c(=O)c2[N+](=O)[O-])cc1 | -1.8% | -3.0% | -0.9%
O=C(O)c1ccc(-c2c3nc(c(-c4ccc(C(=O)O)cc4)c4ccc([n-]4)c(-c4ccc(C(=O)O)cc4)c4nc(c(-c5ccc(C(=O)O)cc5)c5ccc2[n-]5)C=C4)C=C3)cc1.[Mn+3] | / | -17.4% | 4.5%
O=C(Nc1ncccn1)c1ccc([N+](=O)[O-])cc1 | -17.5% | 37.0% | 4.4%
CCc1nc2ccc(C(=O)O)cc2nc1CC | -1.8% | 0.708µM* | ?
Cc1ccc2c(c1)C1CN(C)CCC1N2C(=S)NC(=O)c1ccc(Cl)cc1Cl (stereo unspecified) | / | 0.282µM* | 0.891µM*
COc1cccc2[nH]c3c(N4CCCCC4)ncnc3c12 | 2.0% | -37.6% | 0.6%
COc1ccccc1CC(=O)Nc1sc2c(c1C(N)=O)CCCC2 | / | 12.3% | -0.9%
C/C(=N\NC(=O)C12CCC(C)(C(=O)O1)C2(C)C)c1ccccc1O (stereo unspecified) | / | 0.708µM* | 1.26µM*
Cn1c(SCc2cc(=O)n3cc(Br)ccc3n2)nnc1C1COc2ccccc2O1 (stereo unspecified) | -3.2% | 9.5% | 3.4%
O=C(O)CCCCCCCCCC(=O)c1cccs1 | -1.2% | 10µM* | 3.55µM*
CSc1nnnc2ccccc12 | -4.5%[7.66 µM] | / | /
O=C(NC1CCCCCC1)C(=O)NC1CC1 | / | -5.1% | -8.4%
C[C@]12CCC(=O)C=C1CCC1C2C(O)C[C@]2(C)C1CC[C@]2(O)C(=O)CO (stereo partly specified) | -6.8% | -1.3% | 6.3%
O=c1ccc2ccccc2[nH]1 | / | 6.31µM* | 12.6µM*
O=C(O)c1ccc(Nc2ccnc3cc(Cl)ccc23)cc1O | 0.1%[7.66 µM] | / | /
N#Cc1ccc(C(=O)Nc2nnc(-c3cccs3)o2)cc1 | / | 0.708µM* | 1µM*
O=C(NNS(=O)(=O)c1ccccc1)c1cccc([N+](=O)[O-])c1 | / | 57.3%[1.91 µM] | -2.1%
CCOc1ccc(-c2cc(C(=O)N3CCN(c4ccccn4)CC3)c3ccccc3n2)cc1 | -6.7% | 1.4% | -23.4%
CN(C)c1ccc(CNC(=O)c2cc(S(=O)(=O)N3CCCC3)cn2C)cc1 | / | 23.0% | -2.1%
Nc1ccc[n+](CC(=O)c2ccccc2)c1 | / | -8.9% | -2.3%
CC(=O)c1cn(CC(=O)Nc2c(C)cccc2C)c2ccccc12 | 1.9% | -18.4% | 7.08µM*
CCN(CC)c1ccc(/C=N/NC(=O)c2ccccn2)cc1 | / | ? | -7.6%
CCOC(=O)c1cnc2ccc(C)cc2c1Sc1ccc(F)cc1 | -1.5% | ? | 28.2µM*
CCC(=O)N1CCN(c2ccccc2NC(=S)NC(=O)c2ccco2)CC1 | / | -10.2% | -4.2%
CS(=O)(=O)N(CC(=O)N1CCCC1)c1ccccc1F | / | 4.6% | -9.5%
SMILES | Luc counter | RORg inh | Gal4-VP16 FLuc
COc1ccccc1NC(=O)COC(=O)c1cnccn1 | -2.0% | -29.8% | 5.2%
COCC1CCN(C(=O)c2cc(COc3ccc4ncccc4c3)on2)CC1 | -0.2% | ? | 6.31µM*
Cc1ccc(C(=O)N/N=C/c2cc(C)n(-c3ccc(Br)cc3)c2C)cc1[N+](=O)[O-] | 1.3% | 0.398µM* | 1.41µM*
COc1ccc2cc1Oc1ccc(cc1)CC1c3cc(c(OC)cc3CCN1C)Oc1c(OC)c(OC)c(OC)c3c1C(C2)N(C)CC3 (stereo unspecified) | / | -0.2% | -1.7%
O=C(Oc1ccccc1)N1CCC2(CCCN(c3ccccc3)C2)CC1 | 1.9% | 27.2% | 0.6%
Cc1nc([N+](=O)[O-])c(C(=O)OCc2ccc(C#N)cc2)n1C | -2.2% | 40.9% | 16.9%
Cc1cc(C(F)(F)F)n2[nH]c(=O)c(N=Nc3ccccc3)c2n1 | -1.6% | 4.6% | -11.3%
Cc1oc2cc3oc(=O)c(CCC(=O)NCCN4CCOCC4)c(C)c3cc2c1C | / | -4.2% | -3.8%
Cc1cc2nc([C@H](C)C(=O)c3ccc(Cl)cc3)c(=O)[nH]c2cc1C | -1.1%[7.66 µM] | / | /
Fc1cccc2sc(Nc3nnc(-c4ccccc4)o3)nc12 | 4.5% | 1.78µM* | 2.51µM*
CCOC(=O)c1[nH]cnc1C(=O)Nc1cccc(OC)c1 | / | -16.6% | 1.3%
COc1cc(C(C[N+](=O)[O-])c2c(C)cc3ccccn23)ccc1O (stereo unspecified) | / | 15.8µM* | ?
O=C(Nc1ncc(Cc2ccc(C(F)(F)F)cc2)s1)c1ccc(-c2cccc([N+](=O)[O-])c2)o1 | 3.6% | 5.62µM* | 7.08µM*
O=C(NC(=S)Nc1ccccn1)c1ccc(-c2ccccc2)cc1 | / | 3.16µM* | 3.98µM*
Cc1cccc(OCC(=O)Nc2ccc3c4c(cccc24)CC3)c1C | -1.6% | -3.9% | -29.0%
CCc1ccccc1S(=O)(=O)Cc1ccc(C(=O)NCc2cccs2)o1 | 0.5% | 33.9% | 8.6%
Cc1ccc(S(=O)(=O)NCC(=O)N/N=C/c2ccccc2O)cc1 | -0.3% | 5.62µM* | ?
COc1ccccc1NS(=O)(=O)c1cccc(C(=O)N/N=C/c2ccc(N3CCOCC3)cc2)c1 | -0.9% | -52.2% | -12.0%
Cc1cc(C)n(-c2nc(N(C)C)nc(N3CCOCC3)n2)n1 | 2.3% | 3.16µM* | ?
CC(C)C[C@H](NC(=O)c1[nH]cnc1C(=O)Nc1ccc(CNC(=O)OC(C)(C)C)cc1)C(=O)OCc1ccccc1 | / | 5.62µM* | ?
Cc1cc(C(F)(F)F)nc(SCCN2CCCCC2)c1C#N | / | -10.4% | 0.0%
Cc1ccc(OCCn2cc(C(=S)N3CCCC3)c3ccccc32)cc1C | 0.4% | 6.31µM* | -2.4%[0.365 µM]
NS(=O)(=O)c1ccc(Oc2ccc(S(N)(=O)=O)cc2)cc1 | 0.6% | 22.4% | -0.3%
NS(=O)(=O)c1ccc(CCNCc2cc(Br)ccc2OCc2ccccc2)cc1 | 4.3% | ? | 15.8µM*
COc1cc(C=O)ccc1OCCCOc1ccc([N+](=O)[O-])cc1 | 0.0% | -1.0% | -12.0%
SMILES | Luc counter | RORg inh | Gal4-VP16 FLuc
Cc1cc(COc2ccccc2)oc1C(=O)O | / | 5.01µM* | 6.31µM*
O=C(CSc1ccc(-c2cccnc2)nn1)Nc1ccc(F)c(F)c1 | / | 16.4% | -6.2%
Cc1ccsc1/C=N/NC(=O)c1nnn(-c2nonc2N)c1-c1ccc2c(c1)OCO2 | / | 10µM* | ?
Cc1nn(C)cc1C(C)NCc1c(C(=O)N2CCCCCCC2)nc2ccc(Cl)cn12 (stereo unspecified) | / | 1.2% | 10.0%
Cc1cccc(N/N=C/c2ccc(C)s2)c1 | / | -2.7% | 1.6%
CC(=O)Nc1ccc(-c2sc(Nc3cccc4ccccc34)n[n+]2-c2ccccc2)cc1 | / | -2.1% | -1.6%
Cc1cccc(N2C(=O)c3ccc(Br)cc3C2=O)n1 | / | -20.2% | 3.4%
COc1cc(OC)c(-c2nc(-c3ccncc3)no2)cc1OC | / | 34.5% | -4.6%
CCCCC(=O)NNC(=S)NC(=O)c1ccc([N+](=O)[O-])cc1 | -1.7% | 2.51µM* | 11.2µM*
